Compounds without any hit were thinned out: in the full panel of roughly 83,000, 20% have a hit.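 Results are percent growth after 48 hours of single-concentration exposure. 100 means growth as in untreated cells, lower positive values show inhibition; negative values down to -100 show cell death.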 A number with no mark means an inactive call. Activity calls are given as the source filed them. Rule for the calls: active = growth percent below 10; inactive = the rest.

Assay in all cases: NCI-60 one-dose screen, 48 h (100 = growth as untreated, 0 = no growth, -100 = all killed)
The subject of one test is HCT-15 colon. The settings on record: 10 µM unless noted.
For another test, the system named is HT29 colon. The settings on record: 10 µM unless noted.
Another test deals with SNB-75 CNS. The settings on record: 10 µM unless noted.
The next test concerns SNB-19 CNS. The settings on record: 10 µM unless noted.
In a further test the test system is U251 CNS. The settings on record: 10 µM unless noted.
The next test deals with PC-3 prostate. The settings on record: 10 µM unless noted.
The subject of another test is SK-MEL-5 melanoma. The settings on record: 10 µM unless noted.
Another test concerns UACC-62 melanoma. The settings on record: 10 µM unless noted.
In a further test the test system is LOX IMVI melanoma. The settings on record: 10 µM.
A further test relates to SK-MEL-28 melanoma. The settings on record: 10 µM unless noted.
A further test has as its system SN12C renal. The settings on record: 10 µM unless noted.
Another test has as its system UO-31 renal. The settings on record: 10 µM unless noted.
For another test, the system named is TK-10 renal. The settings on record: 10 µM unless noted.
In a further test the test system is ACHN renal. The settings on record: 10 µM unless noted.
In the next test the test system is CAKI-1 renal. The settings on record: 10 µM unless noted.
A further test deals with A498 renal. The settings on record: 10 µM unless noted.
The test system of a further test is CCRF-CEM leukemia. The settings on record: 10 µM unless noted.
For the next test, the system named is MOLT-4 leukemia. The settings on record: 10 µM unless noted.
A further test concerns SK-MEL-2 melanoma. The settings on record: 10 µM unless noted.
The next test concerns EKVX NSCLC. The settings on record: 10 µM unless noted.

As to `CN(C)c1ccc(/C=C/c2cc[n+](C)c(/C=C/c3ccc(N(C)C)cc3)c2)cc1`, the growth is 19.5% in the test on HCT-15 colon; -7.82% (active) in the test with HT29 colon; 22.3% in the test on SNB-75 CNS; 27% in the test with SNB-19 CNS; 15.3% with U251 CNS; 3.98% (active) in the test with PC-3 prostate. For the same molecule, the growth in the test with SK-MEL-5 melanoma was -95.6% (active); with UACC-62 melanoma, 12.3%; with LOX IMVI melanoma, 12.3%; in the test with SK-MEL-28 melanoma it was 20.6%; in the test with SN12C renal, 13.5%; in the test with UO-31 renal, -11.4% (active). The growth in the test with TK-10 renal is 0.183% (active); with ACHN renal it was 14.6%; in the test with CAKI-1 renal, -4.63% (active); in the test with A498 renal it was -10.3% (active); with CCRF-CEM leukemia it was 6.95% (active); in the test with MOLT-4 leukemia, -26.5% (active).
Consider `CCCCCCCCCCCCCCCC[N+]1(C)CCCC1c1cccnc1` (stereo not given), for which the growth with HCT-15 colon was 77.9%; with HT29 colon it was 15.1%; with SNB-75 CNS, 37.1%; with SNB-19 CNS, 29.1%; with U251 CNS, 16.7%; with PC-3 prostate, 8.08% (active). In addition, the growth in the test with SK-MEL-5 melanoma was 43.9%; with UACC-62 melanoma, 50.6%; in the test with LOX IMVI melanoma it was 49.2%; in the test with SK-MEL-28 melanoma, 97%; in the test on SK-MEL-2 melanoma, 98.1%; with SN12C renal, 44.5%. The growth in the test on UO-31 renal is 91.3%; in the test with TK-10 renal it was 49.7%; in the test on ACHN renal, 85.6%; in the test on CAKI-1 renal, 92.9%; with CCRF-CEM leukemia, 38.7%; in the test on MOLT-4 leukemia, 33%.
Consider `OC(c1cc2ccc(C(F)(F)F)cc2c2cc(C(F)(F)F)ccc12)C1CCCCN1` (stereo not given), for which the growth in the test on HCT-15 colon was -90.4% (active); with HT29 colon it was -100% (active); in the test with SNB-75 CNS, -94.4% (active); with SNB-19 CNS, -80.6% (active); in the test on U251 CNS, -100% (active); in the test with PC-3 prostate it was -95.2% (active). For the same molecule, the growth with SK-MEL-5 melanoma was -95.4% (active); in the test on UACC-62 melanoma it was -96.5% (active); with LOX IMVI melanoma, -100% (active); with SK-MEL-28 melanoma, -99.3% (active); in the test with EKVX NSCLC, -96.7% (active); in the test on SN12C renal, -90.8% (active). In addition, the growth in the test on UO-31 renal was -95.8% (active); with TK-10 renal, -89.5% (active); in the test on ACHN renal it was -94.1% (active); in the test on CAKI-1 renal, -93.8% (active); with A498 renal it was -65.6% (active); in the test with CCRF-CEM leukemia, -68% (active). For the same molecule, the growth with MOLT-4 leukemia was -73.4% (active).
On to `Cc1cccc2c(N)c3ccccc3nc12`, for which the growth was -8.39% (active) with HCT-15 colon; -7.57% (active) in the test with HT29 colon; 2.93% (active) in the test on SNB-75 CNS; 27.5% with SNB-19 CNS; -17.6% (active) in the test on U251 CNS; -18.7% (active) in the test with PC-3 prostate. Moreover, the growth in the test on SK-MEL-5 melanoma is -77.2% (active); in the test on UACC-62 melanoma it was -57.6% (active); in the test on LOX IMVI melanoma, -57.3% (active); with SK-MEL-28 melanoma, -41.1% (active); in the test on SK-MEL-2 melanoma, -28.5% (active); in the test on SN12C renal, -9.63% (active). In addition, the growth in the test with UO-31 renal was -53.9% (active); in the test on TK-10 renal, -5.29% (active); with ACHN renal it was -18.6% (active); in the test on CAKI-1 renal it was -21.9% (active); in the test with A498 renal it was -46.5% (active); in the test with CCRF-CEM leukemia, 6.63% (active). In addition, in the test with MOLT-4 leukemia, the growth was 2.71% (active).
On to `O=C1C=Cc2ccccc2/C1=C/c1nc(-c2ccccc2)oc1O`, for which the growth in the test on HCT-15 colon is 92.4%; in the test on HT29 colon, 108%; with SNB-75 CNS it was 70.8%; in the test on SNB-19 CNS it was 102%; with U251 CNS it was 95%; in the test on PC-3 prostate, 89.1%. Moreover, the growth was 92.4% in the test on SK-MEL-5 melanoma; 93.8% in the test with UACC-62 melanoma; 84.8% in the test with LOX IMVI melanoma; 106% in the test with SK-MEL-28 melanoma; 78.7% in the test on EKVX NSCLC; 94.8% in the test on SN12C renal. Moreover, the growth is 65.5% in the test with UO-31 renal; 136% with TK-10 renal; 81.9% in the test on ACHN renal; 86.8% in the test with CAKI-1 renal; 113% in the test with A498 renal; 110% in the test on CCRF-CEM leukemia. In addition, the growth in the test with MOLT-4 leukemia is 96.5%.
As for `Cc1onc(-c2ccccc2)c1C(=O)N/N=C/c1cc(Cl)cc(Cl)c1O`, the growth with HCT-15 colon was 25.6%; in the test with HT29 colon, 42.2%; with SNB-75 CNS, 61.4%; with SNB-19 CNS it was 43.8%; in the test with U251 CNS it was 25%; with PC-3 prostate it was 46.2%. The growth in the test on SK-MEL-5 melanoma is 9.32% (active); in the test with UACC-62 melanoma, 10.9%; with LOX IMVI melanoma it was 11.2%; in the test on SK-MEL-28 melanoma it was 51.3%; with SK-MEL-2 melanoma, 37.7%; in the test on SN12C renal, 33.1%. Also, the growth in the test on UO-31 renal was 1.5% (active); with TK-10 renal, 40.1%; in the test on ACHN renal, 22.1%; with CAKI-1 renal, 8.2% (active); in the test on A498 renal it was 81.2%; with CCRF-CEM leukemia, 21.9%. Besides, the growth with MOLT-4 leukemia was 19.2%.
On to `CCCCC(CCc1ccc([N+](=O)[O-])cc1)(C(C)=O)C(=O)OCC` (stereo not given), for which the growth in the test on HCT-15 colon is 94.7%; in the test on HT29 colon it was 94.2%; in the test on SNB-75 CNS, 85.1%; in the test on SNB-19 CNS, 108%; in the test with U251 CNS, 95.3%; in the test with PC-3 prostate, 81.2%. Moreover, the growth in the test on SK-MEL-5 melanoma was 93.2%; with UACC-62 melanoma, 97.5%; in the test with LOX IMVI melanoma it was 95.8%; in the test on SK-MEL-28 melanoma it was 100%; with SK-MEL-2 melanoma it was 99.6%; in the test with SN12C renal, 103%. In addition, the growth in the test with UO-31 renal is 67.7%; with TK-10 renal it was 97.3%; in the test on ACHN renal, 114%; in the test on CAKI-1 renal, 96.8%; in the test with A498 renal, 50.6%; in the test with CCRF-CEM leukemia it was 94.5%. The growth in the test on MOLT-4 leukemia is 90.3%.
`O=C1C=CC(=O)N1c1ccc(O)cc1`: the growth with HCT-15 colon is 102%; in the test on HT29 colon, 112%; with SNB-75 CNS, 98.1%; with SNB-19 CNS, 103%; with U251 CNS, 99.9%; with PC-3 prostate, 98.3%. The growth is 102% with SK-MEL-5 melanoma; 95.4% with UACC-62 melanoma; 99.8% in the test on LOX IMVI melanoma; 107% with SK-MEL-28 melanoma; 109% with EKVX NSCLC; 104% in the test with SN12C renal. In addition, the growth was 98.5% with UO-31 renal; 103% in the test with TK-10 renal; 94.3% in the test on ACHN renal; 107% in the test on CAKI-1 renal; 104% in the test with A498 renal; 81% in the test with CCRF-CEM leukemia. The growth in the test on MOLT-4 leukemia is 104%.

The values above are taken from PubChem BioAssay (NCI).
